# From PubChem
# Shiga inhibitor = Shiga toxin inhibition; Vero cells, Shiga toxin protein synthesis inhibition reporter; inhibition, % at 38.7 µM; hit rate 9.2% among 290,000; AID 2315; in the data active = inhibition mostly above about 28%, no sharp cut-off; inactive = mostly below about 43%; note: 0% is about no effect
# Sm TGR block = inhibitors of Schistosoma mansoni thioredoxin glutathione reductase; Q962Y6; hit rate 3% among 360,000; purified TGR, DTNB reduction, TNB absorbance 405 nm; Potency, µM (highest dose often 114 µM), without a hit: at the top dose activity change, negative = inhibition, actives largely listed as inhibitors; note: potency is the fitted concentration of half-maximal effect; % is set by controls: 0 for no effect and ±100 for the full control effect; nearly all actives have a fitted effect of over 60% in size
#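 TGR 20 nM + NADPH 100 uM (dispensed conc.), cpd preinc 15 min RT; start with NADPH (500 uM addition) then DTNB (15 mM addition). Kinetic TNB absorbance, 405 nm filter. Four-parameter Hill fit across titration.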
# Cycloheximide cs = counter-screen hit for Shiga toxin inhibitors, cycloheximide | max response, % | hit rate 12% among 300,000 | cell reporter, cycloheximide protein synthesis inhibition counterscreen; in the data active = max response mostly above about 13%, no sharp cut-off; inactive = mostly below about 14%; note: read at 38.3 µM for the half of the compounds with a filed dose; 0% is about no effect
# Pf growth 96h = P. falciparum growth inhibition at 96 hours | P. falciparum luciferase reporter growth, 96 h | Potency, µM (doses to about 28.7 µM), for the others: at the highest dose activity change, negative = inhibition, most hits filed as inhibitors | hit rate 6.9% among 320,000 | AID 504834; note: potency is the fitted concentration of half-maximal effect; % is set by controls: 0 for no effect and ±100 for the full control effect
#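 Parasite growth measured via integrated firefly luciferase reporter in P. falciparum. Infected erythrocytes at 2% hematocrit, 0.05% parasitemia final were treated 96 hours at 37 C under 5% CO2, and luminescence was read.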
# NS1 inh = influenza NS1 inhibition; Potency, µM (top dose mostly 46.1 µM), for inactives: at the highest dose activity, positive = more growth; hit rate 0.4% among 270,000; AID 2326; calls by dose curve; note: potency is the fitted concentration of half-maximal effect; actives are rising curves; nearly all actives have a fitted effect of over 50% in size
#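 S. cerevisiae expressing influenza A NS1, grown in glucose, washed, then diluted 1:100 into pH 6.0 -URA galactose medium with 23 nl compound. Growth recovery read as OD600; NS1-free strain serves as control.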
# Pf growth 48h = P. falciparum growth inhibition at 48 hours (one generation); P. falciparum luciferase growth in erythrocytes, 48 h; Potency, µM (highest dose often 28.7 µM), for the others: at the highest dose activity change, negative = inhibition, most hits filed as inhibitors; hit rate 5.9% among 310,000; AID 504832; note: potency is the fitted concentration of half-maximal effect; % is set by controls: 0 for no effect and ±100 for the full control effect
#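 Compounds are pin-transferred into medium, infected erythrocytes (2% hematocrit, 0.1% parasitemia final) are added, and plates sit one parasite generation at 37 C in 5% CO2. Detection reagent is then added and luminescence measured.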
# Starred values were filed as active, the others as inactive; u = inconclusive; x = no result shown; + = active, no number; [ ] = remark or other dose. An excerpt weighted towards active compounds, which were near 21% of everything screened. Unless noted, calls come from the whole dose curve; as a rule, active = well fitted curve in the direction sought with a large enough effect; inconclusive = small, poorly fitted or top-dose-only effect, or another doubt; inactive = no such curve, though single readings can be large; an effect the other way counts as inactive or inconclusive.
SMILES,Shiga inhibitor,Sm TGR block,Cycloheximide cs,Pf growth 96h,NS1 inh,Pf growth 48h
CC(C)CCNC(=O)CN1C(=O)COc2ccc(S(=O)(=O)N3CCOCC3)cc21,x,1%,x,x,x,x
CN(Cc1ccccn1)C(=O)CC1C(=O)NCCN1Cc1ccc(F)cc1Cl (centres undefined),1,45µM*,-1,4%,-11%,15%
Clc1ccc(-c2c[n+](Cc3ccc(Cl)cc3Cl)c3n2CCCCC3)cc1,1,8%,-1,0.17µM*,0%,1.7µM*
CC(C)(C)NC(=O)c1cc(C(C)(C)C)c(O)c(C(C)(C)C)c1,3,-1%,-5,9.3µM*,8%,u
CCNC(=S)N1CCN(c2cccc(C(F)(F)F)c2)CC1,-4,-12%,1,19%,-14%,17%
Cc1cccc(NC(=O)COc2ccc(Br)cc2/C=N/O)c1,121*,-2%,75*,u,-11%,217%
CCOC(=O)CNc1c(-c2ccc(O)cc2)nc2ccc(Cl)cn12,56,-26%,23*,u,-12%,2%
CCCn1c(COc2ccc(C(=O)O)cc2)nc2ccccc21,x,6%,-2,111%,4%,1%
CCOc1cccc2sc(NC(=O)c3ccc(S(=O)(=O)N4CCCCC4)cc3)nc12,x,5%,x,x,x,x
COc1ccc(-c2csc3ncn(Cc4ccccc4)c(=O)c23)cc1,12,20%,-2,-12%,-7%,0%
O=C(c1ccccc1Cl)N1CCc2ccccc2C1,17,-35%,9,x,-5%,-24%
COc1ccc(C(=O)N2CCc3cc(OC)c(OC)cc3C2c2ccc(OC)c(OC)c2)cc1OC (centres undefined),-2,-14%,8,6.6µM*,-4%,13µM*
C=CCN1CC2(c3ccccc3)CN(CC=C)CC(c3ccccc3)(C1)C2=O,11,0%,1,u,6%,7%
CC1CCc2nn(CC(=O)Nc3ccccc3Cl)cc2C1 (centres undefined),x,-1%,x,x,x,x
CNCc1ccccc1Sc1ccc(O)c(O)c1,-2,22µM*,-1,-27%,11%,-22%
Cc1c(NC(=O)c2sc3ccccc3c2Cl)cccc1-c1nc2ccccc2o1,x,-2%,x,x,x,x
C/C(CC(=O)NC12CC3CC(CC(C3)C1)C2)=N\NC(=O)c1ccc(C)cc1,18*,0%,10*,1%,4%,0%
COc1ccc([C@]23Cc4ccccc4C(O2)C2=C(CC4(CCCCC4)OC2=O)O3)cc1,+,-18%[22.9 µM],37*,u,14%,u
COc1cc(CC(NC(C)=O)C(=O)NC2CCN(c3c4c(nc5ncnn35)CCC4)CC2)cc(OC)c1 (centres undefined),-24,4%[57.1 µM],-1,-5%,5%,-6%
CN(C)C(=O)C(=O)c1c(-c2ccccc2)cc2ccccn12,11,-2%,8,9%,-20%,-3%
O=C(NNC(=O)C12CC3CC(CC(C3)C1)C2)[C@@H]1C[C@H]1c1ccccc1,46*,1%,26*,u,x,5%
COCCSc1ccccc1C(=O)Nc1ccc(S(=O)(=O)N2CCOCC2)cc1,-2,0%,-2,15%,-6%,u
COCCn1c(-c2ccc(OC(F)(F)C(F)C(F)(F)F)cc2)nc2c1c(=O)[nH]c(=O)n2CC(C)C (centres undefined),-10,-6%,2,6.6µM*,23%,x
CCOC(=O)C1CCCN(S(=O)(=O)c2ccc3[nH]c(=O)ccc3c2)C1 (centres undefined),x,12%,x,x,x,x
NC1=NC(=Nc2ccccc2)c2ccccc21,40,-29%,0,u,-39%,10%
SMILES,Shiga inhibitor,Sm TGR block,Cycloheximide cs,Pf growth 96h,NS1 inh,Pf growth 48h
COc1cccc(C(=O)Nc2c3c(nn2-c2ccc(Cl)cc2)CS(=O)(=O)C3)c1OC,-11,-3%,-2,-3%,5%,u
CC(=O)c1c(C)[nH]c(C(=O)CSc2nnc(C)s2)c1C,92*,-30%,44*,16%,x,108%
CCN(CC)S(=O)(=O)c1ccc(/C=C/C(=O)OCC(=O)Nc2cccnc2Cl)cc1,x,0%,x,-24%,x,-8%
CC1CC(C)CN(CCCNC(=O)c2cc3c(s2)-c2ccccc2OC3)C1 (centres undefined),-4,14%,-3,20%,-8%,2.9µM*
CCCCOc1ccc(/C=N/NC(=S)Nc2cccc(C)c2C)cc1,-21,-14%,9,x,-3%,u
CN1C(=O)C(=O)/C(=C(/O)c2ccc(Br)cc2)C1c1ccccc1F (centres undefined),-6,-10%,-4,1%,2%,x
O=C(/C=C/c1cccs1)N1CCC2(CC1)Oc1ccc(Cl)cc1C(=O)C21CC(c2cccnc2)=NO1 (centres undefined),-8,1%,-2,12µM*,7%,13µM*
CCOc1ccc(NC(=S)/C(=C(\[O-])c2ccc(C)c([N+](=O)[O-])c2)[n+]2ccccc2)cc1,41*,-7%,33*,x,2%,u
Cc1nc(Cl)c2c(n1)NC(=O)CO2,27,3%,1,33%,-5%,8%
COc1cc(OC)c(OC)cc1/C=N/Nc1nc2ccccc2[nH]1,-2,12%,-2,1.9µM*,-4%,1µM*
COc1ccc(/C=N/n2cncn2)cc1Cn1cc([N+](=O)[O-])cn1,21,13%,-3,-2%,4%,39%
COc1ccc(CNC(=O)c2csc3c2CCCC3)cc1,x,-11%,x,-20%,x,-4%
Cc1c(/C=N/NC(=O)c2cc(C(C)(C)C)[nH]n2)c2ccccc2n1C,-3,6%,-3,u,-2%,u
Cc1ccccc1-c1noc(-c2cccnc2N(C)Cc2ccc(Cl)cc2)n1,x,-15%,x,x,x,x
CCOC(=O)c1cc(-c2ccccc2)sc1NC(=O)C(C)N1C(=O)NC(C)(c2ccc(Cl)cc2)C1=O (centres undefined),-3,-6%,-2,9.3µM*,18%,x
NC(=O)CCC(NS(=O)(=O)c1ccc(Cl)cc1)C(=O)NCc1ccccc1 (centres undefined),-9,-2%,-4,-16%,3%,-8%
Cc1ccc(-n2nnnc2-c2ccccc2)cc1,-8,-1%,6,65%,x,-10%
Cc1cc(/C=C(\C#N)C(=O)Nc2ccc(F)cc2)c(C)n1-c1ccc(N2CCOCC2)c([N+](=O)[O-])c1,-2,10%,-2,x,3%,7.4µM*
O=C(CSc1ccc(-c2ccco2)nn1)NCCc1ccccc1,-10,11µM*,8,-14%,x,-7%
Cc1c(C(=O)OC(C)C)sc(N)c1C(=O)OC(C)C,107*,5%,32*,23%,-4%,49%
CCN(CC)S(=O)(=O)c1ccc(S(=O)(=O)Nc2cc3c(cc2C(C)=O)OCO3)cc1,-13,-11%,-9,12µM*,6%,u
COc1ccc(/C=C2\SC(=O)N(CCNC(=O)C3=COCCO3)C2=O)cc1,x,1%,x,121%,x,137%
CCN(CC)S(=O)(=O)c1cc(C(=O)N(C)CC(=O)Nc2ccc(Cl)cc2)ccc1Cl,-2,5%,-3,u,-21%,u
Cc1cc(Cl)ccc1NC(=O)CCCn1nc(C)c2c(C)n(-c3ccccc3)nc2c1=O,x,8%,x,x,x,x
O=C(CSc1nnc(COc2ccccc2)o1)Nc1nccs1,0,6%,-4,-3%,u,25%
COc1cc2c(cc1OC)C(c1ccccc1C)CC(=O)N2 (centres undefined),-9,-7%,-3,u,10%,0%
